From PubChem BioAssay AID1159580 (chemical genetic matrix, 2015)
Values joined by “and” are separate entries in the source; they are usually repeats but may differ in a detail not shown here. Equal values may be shown once. Screen size: about 5,500 compounds; about 2,000 (36%) were called active. Not shown: some 18% with an inconclusive outcome. Cut-off read from the data, not from the text of the source: active = normalized growth mostly below about 0.91 (no sharp cut-off); inconclusive = no clear call, values can overlap the other calls; inactive = mostly above about 0.92. This is one part of the list.

Assay: chemical genetic growth profiling, strain panel (AID 1159580);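 note: tested at 20 µM; growth read once vehicle control cultures reached saturation at 30 °C; 1 = growth at the plate median or of vehicle wells; lower values mean less growth of the strain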
Conditions: S. cerevisiae deletion strains, growth OD

Measured: normalized growth

CCn1cc(C(=O)O)c(=O)c2cc(F)c(N3CCNC(C)C3)c(F)c21 (centres undefined)
inactive: locus YAL013W, strain DEP1, active compounds read low 0.989 | locus YAL021C, strain ccr4, active compounds read low 0.957 | locus YAL026C, strain drs2, active compounds read low 0.974 | locus YAL030W, strain snc1, active compounds read low 0.988 | locus YAL040C, strain CLN3, active compounds read low 0.984 | locus YBL061C, strain skt5, active compounds read low 0.962 | locus YBR009C, strain hhf1, active compounds read low 1.01 | locus YBR021W, strain FUR4, active compounds read low 0.982 | locus YBR023C, strain chs3, active compounds read low 0.986 | locus YBR171W, strain sec66, active compounds read low 0.975 | locus YBR229C, strain ROT2, active compounds read low 1 | locus YBR231C, strain swc5, active compounds read low 0.997 | locus YBR279W, strain paf1, active compounds read low 0.975 | locus YCL011C, strain gbp2, active compounds read low 0.971 | locus YCL016C, strain dcc1, active compounds read low 0.958 | locus YCL029C, strain bik1, active compounds read low 0.979 | locus YCL061C, strain MRC1 (second series), active compounds read low 0.997 | locus YCL061C, strain MRC1, active compounds read low 0.993 | locus YCL069W, strain vba3, active compounds read low 0.975 | locus YCR088W, strain abp1, active compounds read low 0.964 | locus YDL005C, strain med2, active compounds read low 0.97 | locus YDL035C, strain GPR1, active compounds read low 0.978 | locus YDL040C, strain nat1, active compounds read low 0.981 | locus YDL074C, strain BRE1, active compounds read low 1.02 | locus YDL101C, strain DUN1, active compounds read low 0.995 | locus YDL134C, strain PPH21, active compounds read low 0.985 | locus YDL185W, strain tfp1, active compounds read low 0.963 | locus YDL192W, strain arf1, active compounds read low 0.992 | locus YDR001C, strain nth1, active compounds read low 0.974 | locus YDR069C, strain doa4, active compounds read low 0.989 | locus YDR101C, strain arx1, active compounds read low 0.988 | locus YDR137W, strain rgp1, active compounds read low 0.949 | locus YDR150W, strain NUM1, active compounds read low 0.996 | locus YDR159W, strain sac3, active compounds read low 0.949 | locus YDR162C, strain NBP2, active compounds read low 0.98 | locus YDR195W, strain ref2 0.997 | locus YDR297W, strain sur2, active compounds read low 0.978 | locus YDR318W, strain mcm21, active compounds read low 0.976 | locus YDR334W, strain swr1, active compounds read low 0.975 | locus YDR335W, strain msn5, active compounds read low 0.968 | locus YDR363W, strain ESC2, active compounds read low 1.01 | locus YDR388W, active compounds read low 0.995 | locus YDR392W, strain spt3, active compounds read low 0.842 | locus YDR502C, strain sam2, active compounds read low 0.986 | locus YEL003W, strain gim4, active compounds read low 0.982 | locus YEL037C, strain rad23, active compounds read low 0.974 | locus YEL061C, strain CIN8 (second series), active compounds read low 0.975 | locus YEL061C, strain CIN8, active compounds read low 1.01 | locus YER002W, strain NOP16, active compounds read low 0.987 | locus YER015W, strain faa2, active compounds read low 0.988 | locus YER016W, strain bim1, active compounds read low 0.948 | locus YER110C, active compounds read low 0.984 | locus YER111C, strain swi4, active compounds read low 0.964 | locus YER155C, strain BEM2 (second series), active compounds read low 0.945 | locus YER155C, strain BEM2, active compounds read low 0.993 | locus YER167W, strain BCK2, active compounds read low 0.971 | locus YFR010W, strain ubp6, active compounds read low 1 | locus YGL078C, strain dbp3, active compounds read low 0.988 | locus YGL086W, strain mad1, active compounds read low 0.995 | locus YGL167C, strain pmr1, active compounds read low 0.98 | locus YGL173C, strain kem1, active compounds read low 0.993 | locus YGL227W, strain vid30, active compounds read low 0.981 | locus YGL240W, strain doc1, active compounds read low 1.01 | locus YGL248W, strain PDE1, active compounds read low 1.01 | locus YGL253W, strain hxk2, active compounds read low 0.98 | locus YGR078C, strain PAC10, active compounds read low 1.04 and 1.02 | locus YGR135W, strain pre9, active compounds read low 0.953 | locus YGR252W, strain gcn5, active compounds read low 0.991 | locus YHR013C, strain ard1, active compounds read low 0.984 | locus YHR027C, strain rpn1, active compounds read low 1 | locus YHR030C, strain SLT2, active compounds read low 0.988 and 1.03 | locus YHR079C, strain IRE1 (second series), active compounds read low 0.985 | locus YHR079C, strain IRE1, active compounds read low 1.06 | locus YHR094C, strain hxt1, active compounds read low 0.993 | locus YHR129C, strain ARP1, active compounds read low 0.991 | locus YHR142W, strain chs7, active compounds read low 0.948 | locus YHR200W, strain rpn10, active compounds read low 0.982 | locus YIL066C, strain RNR3, active compounds read low 1.01 | locus YIL073C, strain SPO22, active compounds read low 0.867 | locus YIL125W, strain kgd1, active compounds read low 0.998 | locus YIR030C, strain dcg1, active compounds read low 0.98 | locus YJL092W, strain hpr5, active compounds read low 0.99 | locus YJL095W, strain BCK1 (second series), active compounds read low 0.968 | locus YJL095W, strain BCK1, active compounds read low 1.03 and 1.01 | locus YJL115W, strain asf1, active compounds read low 0.967 | locus YJL129C, strain trk1, active compounds read low 0.931 | locus YJL134W, strain LCB3, active compounds read low 0.987 | locus YJL154C, strain vps35, active compounds read low 0.967 | locus YJL164C, strain tpk1, active compounds read low 0.975 | locus YJL166W, strain qcr8, active compounds read low 0.998 | locus YJL168C, strain set2, active compounds read low 0.999 | locus YJL187C, strain SWE1 (second series), active compounds read low 1.02 | locus YJR043C, strain POL32, active compounds read low 1.01 | locus YJR066W, strain TOR1, active compounds read low 0.956
